# Source: PMC5540273 (PLoS ONE, 2017)
# Legend:
# Conditions in all cases: concentration: 1 μM, replicates: in singlicate; n = 1
# [1] = test system: MKNK1
# [2] = test system: MKNK2
# [3] = test system: T1, MLCK
# T1 construct: gene MYLK3
# [4] = test system: T2, MLK1
# T2 construct: gene MAP3K9
# [5] = test system: MLK2
# [6] = test system: MLK3
# [7] = test system: MRCKA
# [8] = test system: T3, MRCKB
# T3 construct: gene CDC42BPB
# [9] = test system: MST1R
# [10] = test system: T4, MST1
# T4 construct: gene STK4
# [11] = test system: T5, MST2
# T5 construct: gene STK3
# [12] = test system: T6, MST3
# T6 construct: gene STK24
# [13] = test system: MST4
# [14] = test system: MTOR
# [15] = test system: MUSK
# [16] = test system: MYLK2
# [17] = test system: MYLK4
# [18] = test system: MYLK
# [19] = test system: MYO3A
# [20] = test system: MYO3B
# 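Also: KINOMEscan kinase panel screen.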
Compound,%Inh [1] [%],%Inh [2] [%],%Inh [3] [%],%Inh [4] [%],%Inh [5] [%],%Inh [6] [%],%Inh [7] [%],%Inh [8] [%],%Inh [9] [%],%Inh [10] [%],%Inh [11] [%],%Inh [12] [%],%Inh [13] [%],%Inh [14] [%],%Inh [15] [%],%Inh [16] [%],%Inh [17] [%],%Inh [18] [%],%Inh [19] [%],%Inh [20] [%]
Cn1ccc2ncnc(Oc3cccc(C(=O)Nc4ccccc4)c3)c21,12,11,13,0,6,12,1,15,11,0,13,20,7,0,0,0,4,0,0,4
CCn1c(-c2cccnc2O)nc2cnccc21 [SB-736715],17,1,0,0,0,0,4,0,0,0,23,0,0,0,0,15,0,0,0,3
O=C(Nc1n[nH]c2cc(-c3cccc(F)c3F)ccc12)C1CC1 [SB-733894],0,20,18,0,0,4,6,17,6,0,31,0,8,0,0,90.2,0,8,2,0
Nc1nc(-c2nccs2)c(-c2ccnc3ccccc23)s1 [GW693542],11,6,0,6,0,0,12,0,33,2,75,0,0,15,15,11,0,11,3,0
C[C@@H]1CCCCN1c1cc(-c2ccc3c(N)n[nH]c3c2)nc(N)n1 [GSK2258759],0,5,0,0,0,0,6,0,28,0,0,7,0,2,5,0,0,5,30,0
Fc1cc(Cl)ccc1Nc1ccnc2cc(I)ccc12 [GW551191],0,18,2,0,0,0,16,0,82,0,9,0,0,8,0,0,0,11,13,0
CC(C)(C)c1ccc(C(=O)Nc2cn3cc(-c4cccnc4)ccc3n2)cc1,0,26,41,12,43,0,9,0,48,33,42,38,0,11,17,53,11,28,8,22
CN1C(=O)C(Nc2ccc(Cl)c(C(=O)O)c2)=C(c2ccc(Cl)cc2)C1=O [SB-404290],0,10,0,0,0,4,13,0,19,12,0,0,33,0,13,0,5,12,11,31
COc1cc(Nc2nccc(N3CCC(NC(=O)Nc4cc(C)ccc4C)C3)n2)cc(OC)c1OC (stereo not drawn) [GSK1379762],9,37,0,25,4,23,0,0,52,13,0,6,0,10,25,6,0,12,2,0
O=C(Nc1n[nH]c2nc(-c3nccs3)c(Br)cc12)C1CC1 [SB-742251],59,51,48,0,0,0,3,0,18,3,0,0,0,16,0,93.4,23,7,0,0
Cc1c(Cn2ccn3c(=O)cc(N4CCOCC4)nc23)cccc1C(F)(F)F [GSK2289044],0,0,7,0,0,3,0,0,27,1,0,0,0,15,17,0,0,16,12,2
O=C(Nc1n[nH]c2nc(-c3nccs3)c(Br)cc12)C1CCCC1 [SB-742609],31,31,39,9,12,0,0,0,27,3,0,0,6,11,31,90,27,0,0,0
O=c1cc(N2CCOCC2)nc2n(Cc3cccc(Cl)c3Cl)ccn12 [GSK2286295],7,1,16,0,0,7,8,0,25,0,0,0,0,17,8,2,0,25,0,8
CN(C)CCN(C)C(=O)c1cc(-c2ccncc2)c(-c2ccc(Cl)c(O)c2)o1.Cl.Cl [SB-710397],2,1,12,0,0,0,17,2,42,0,0,0,0,33,18,11,0,10,0,0
Cc1c(O)cccc1Nc1ccnc2ccc(C(F)(F)F)cc12.Cl [GW466413],0,1,1,0,0,4,0,0,0,0,0,0,0,0,0,0,0,0,0,0
Cn1ccc2ncnc(Oc3ccc(NC(=O)Nc4ccccc4)cc3)c21,13,43,0,0,0,19,0,16,10,0,0,0,0,16,14,2,0,3,5,28
Cc1cccc(-c2nc(-c3ccc(S(C)(=O)=O)cc3)sc2-c2ccnc(NCCc3ccccc3)c2)c1,3,0,0,0,2,0,6,0,28,0,4,0,32,0,0,14,12,0,10,0
Cc1cccc(-c2cc(Nc3ccncc3)c3ccccc3n2)n1 [GSK223675],11,4,0,0,0,0,0,0,33,0,6,5,0,7,1,0,0,15,17,0
CS(=O)(=O)c1ccc(-c2c(-c3ncn[nH]3)sc(N3CCOCC3)c2C#N)cc1,0,0,13,0,51,15,0,16,29,24,13,100,0,74,2,12,29,9,4,4
Cl.c1ccc(-c2n[nH]cc2-c2ccnc(-c3ccc(CN4CCOCC4)cc3)c2)nc1 [GW776245],1,0,0,13,25,10,29,0,0,21,0,0,0,42,1,10,0,2,0,1
COc1ccc(C2=C(Nc3cccc(C(=O)O)c3)C(=O)NC2=O)cc1 [SB-390765],0,43,27,0,0,27,0,8,24,0,0,9,16,0,9,0,0,14,12,0
